The panel holds about 83,000 compounds, 20% with a hit somewhere; the sample as a whole holds those more often.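 Interpretation: 100, growth as untreated; towards 0, rising growth inhibition; 0, no net growth; 0 to -100, cell death. Compounds scoring below 10 were considered active.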 The source made the active and inactive calls.

The assay relates to KM12 colon. Put plainly: NCI-60 one-dose screen, 48 h (100 = growth as untreated, 0 = no growth, -100 = all killed). The following applies: 10 µM unless noted.
In the case of `O=C(COc1ccc(/C=C2\SC(=O)NC2=O)cc1)Nc1ccc(C(=O)/C=C/c2cc3ccccc3nc2Cl)cc1`, the growth is 59.5% (inactive).

With `CC(C)Sc1nc(NC2CC2)c(C#N)c(-c2ccccc2)n1`, the growth was 97.5% (inactive).

Take `O=C(COc1cccc2cccnc12)Nc1ccc(C(=O)/C=C/c2ccc(Cl)cc2)cc1`: the growth was 86.5% (inactive).

Regarding `Oc1ccc(CSc2nnc(-c3ccc(Br)cc3)n2-c2ccccc2)c2cccnc12`, the growth is 26.3% (inactive).

Turning to `COc1ccccc1N1CCN(C2=NN=C(c3cccc(Cl)c3)c3ccccc3C2)CC1`, the growth was 6.16% (active).

For `O=C1/C(=C/c2ccc([N+](=O)[O-])cc2)SC(=Nc2ccccc2)N1Nc1ccccc1`, the growth is 77.5% (inactive).

For the compound `COc1ccc([C@H]2c3[nH]c4ccccc4c3C[C@@H]3C(=O)N(C4CCN(Cc5ccccc5)CC4)CC(=O)N23)c(OC)c1`, the growth was 79.6% (inactive).

Regarding `CC1OC(O[C@@H]2[C@H](O)C(CO)OC(O[C@H]3COC(O[C@H]4CC[C@]5(C)[C@H]6CC[C@]78OC[C@@]9(CCC(C)(C)C[C@H]97)[C@H](O)C[C@@]8(C)[C@]6(C)CC[C@H]5C4(C)C)[C@@H](OC4OC(CO)[C@@H](O)[C@@H](O)[C@@H]4O)[C@@H]3O)[C@H]2OC2OC[C@@H](O)[C@@H](O)[C@@H]2O)[C@@H](O)[C@@H](O)[C@H]1O` (stereo partly specified), the growth was -51.9% (active).

Take `N#Cc1c(-c2cccs2)cc(-c2cnccn2)nc1SCC(=O)NNC(=S)Nc1ccc(F)cc1`: the growth was 101% (inactive).

As to `NS(=O)(=O)c1ccc(Nc2nc(N/N=C/c3ccc(C(F)(F)F)cc3)nc(Nc3ccccc3)n2)cc1`, the growth was 21.7% (inactive).

Turning to `COc1cc(CNC(=O)/C=C/c2ccccc2)ccc1OCC(=O)NO`, the growth was 99.3% (inactive).

Regarding `NS(=O)(=O)c1ccc(Nc2nc(N/N=C/c3ccc(F)cc3)nc(Nc3ccccc3)n2)cc1`, the growth is 30.9% (inactive).

`C=C1C(=O)O[C@@H]2C[C@@H](C)[C@H](OC)CC(=O)[C@](C)(OC(C)=O)C[C@H](OC(=O)/C(C)=C\C)[C@@H]12`: the growth is 93.7% (inactive).

Regarding `O=C(c1ccc(O)cc1)[C@@H]1[C@@H]2CCCN2[C@@]2(C(=O)N(C(=O)c3ccc(F)cc3)c3ccccc32)[C@H]1c1ccc(F)cc1`, the growth was 100% (inactive).

Turning to `Cc1ccc(-n2cc(/C=C/C(=O)c3ccc(S(C)(=O)=O)cc3)c(-c3ccc(S(C)(=O)=O)cc3)n2)cc1`, the growth was 59.5% (inactive).

Regarding `Cc1ccc(Cc2cnc(NC(=O)/C(C#N)=C/c3ccc(-c4ccc(Cl)cc4)o3)s2)cc1`, the growth was 90.4% (inactive).

In the case of `C=C(C)C(=O)O[C@H]1C[C@@]2(C)OC(=CC2=O)/C(C)=C\[C@H]2OC(=O)C(=C)[C@H]12`, the growth is -8.25% (active).

As for `Oc1ccc(CSc2nnc(-c3ccc(Oc4ccccc4)cc3)o2)c2cccnc12`, the growth was 9.88% (active).

For `O=c1[nH]c(CCl)nc2c1cnn2-c1ccccc1`, the growth was 101% (inactive).

Take `C=C1C(=O)O[C@@H]2/C=C(/C)C3=CC(=O)[C@@](C)(C[C@H](OC(=O)/C(C)=C\C)[C@@H]12)O3`: the growth was 28.2% (inactive).

For `O=C1CC2(CCOCC2)Oc2ncccc21`, the growth is 12.1% (inactive).

As to `O=C(Nc1ccc(F)cc1)c1cc(-c2ccc(F)cc2F)ccc1O`, the growth was 6.07% (active).

In the case of `COc1ccc(/C=N\NC(=O)c2ccc3nc(-c4ccc(Br)cc4)[nH]c3c2)cc1`, the growth is 25.9% (inactive).

As to `O=C(O)c1ccc(-n2cc(CNc3ccc(Cl)cc3)c(-c3ccc(F)cc3)n2)cc1`, the growth was 104% (inactive).

`COc1cc(/C=N/n2cnc3oc(-c4ccccc4)cc3c2=N)cc(CN2CCCC2)c1O`: the growth is 11.2% (inactive).

With `CCOC(=O)c1c(NCC(=O)Nc2cccc(Cl)c2)sc2c1CCCC2`, the growth was 95.8% (inactive).

Consider `C=C1C(=O)O[C@@H]2C[C@@H](C)CCC(=O)[C@](C)(OC(C)=O)C[C@H](OC(=O)/C(C)=C\C)[C@@H]12`, for which the growth was 91.6% (inactive).

In the case of `C=C1C(=O)O[C@@H]2C[C@@H](C)/C=C\C(=O)[C@](C)(OC(C)=O)C[C@H](OC(=O)/C(C)=C\C)[C@@H]12`, the growth is 11.9% (inactive).

As to `CCCCCCNC(=O)Oc1ccc(/C(=C(/C)c2ccc(OC)cc2)c2ccc(OCCN3CCCC3)cc2)cc1`, the growth is 82% (inactive).

For `CN(C)c1ccc(/C=N/Nc2nc(N/N=C/c3ccc(N(C)C)cc3)nc(N3CCOCC3)n2)cc1`, the growth was 104% (inactive).

For `COc1ccc(-c2oc3cc(O)cc(O)c3c(=O)c2OC)cc1O`, the growth was 26.2% (inactive).
